Results reported in PubChem BioAssay (NCI).
This is part of a sample that, as a whole, favours compounds with a hit. Of some 83,000 tested, about 20% had one in any assay.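 Each cell line was grown in a 96-well plate and treated with one concentration of compound for 48 hours. Values below 10 were considered active.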 Values without a mark were called inactive. Calls of active or inactive are those of the source.

Test system: SK-MEL-2 melanoma
Experiment: NCI-60 one-dose screen, 48 h (100 = growth as untreated, 0 = no growth, -100 = all killed)
Conditions: 10 µM unless noted
Protocol: Growth inhibition of the SK-MEL-2 human tumor cell line is measured as a screen for anti-cancer activity. Cells are grown in 96 well plates and exposed to the test compound for 48 hours. Compounds are tested at a single concentration, which is 10^-5 M for most compounds. The reported endpoint is percent growth (GI% or GIPRCNT), where numbers from 0 - 100% represent growth inhibition, and numbers from -100% - 0 represent cell death. For example, a value of 40 represents 60% growth inhibition. A value of 0 means no net growth occurred over the course of the experiment. A value of -40 indicates 40% of cells at the beginning of the experiment died by the end of the experiment. A value of -100 means all cells are dead at the end of the experiment.
NCI-60 Human Tumor Cell Lines Screen was performed using the standard one-dose NCI protocol, which is described in more detail at https://dtp.cancer.gov/discovery_development/nci-60/default.htm.
Compounds with GIPRCNT values below 10 were considered active. Activity score was based on GIPRCNT using the following formula: […]
Score is 0 for GIPRCNT values of 100 or above, 50 for GIPRCNT values of 0, and 100 for GIPRCNT values of -100.

Q: For `CC(C)(C)OC(=O)N1CCN(c2ccc(N)cc2)C(=O)C1`, which growth is on record?
A: 111%

Q: Which growth does the source give for `COc1cc2c(cc1[N+](=O)[O-])-c1ccc([N+](=O)[O-])cc1/C2=N\O` here?
A: 92.6%

Q: Which growth does the source give for `COc1ccccc1OCC(=O)N1CCCCCC1` here?
A: 114%

Q: For `COc1ccc(C(=O)c2cc3c(N)c(C(=O)Nc4cccc(Cl)c4C)sc3nc2C)cc1`, which growth is on record?
A: 36.9%

Q: Which growth does the source give for `CCCOc1nc(SCCC)nc2c1cnn2-c1ccccc1` here?
A: 86.8%

Q: With `Cn1c(=O)c2[nH]c(CCCc3nc4c([nH]3)c(=O)n(C)c(=O)n4C)nc2n(C)c1=O` as the molecule, how does the growth read?
A: 109%

Q: For `COc1ccc(C2CC(c3cccc(Nc4ccncc4)c3)=NN2c2cc(Cl)cc(Cl)c2)cc1` (stereo not given), which growth is on record?
A: 91.1%

Q: Which growth does the source give for `Cc1nccc2c3ccc(OCc4cn(-c5ccc(Cl)cc5)nn4)cc3n(CCCc3ccccc3)c12` here?
A: 90.8%

Q: How did the growth turn out when `Nc1nc(N)nc(NCc2ccccc2)n1` was run?
A: 112%

Q: How did the growth turn out when `O=C(O)C(/C=C/c1ccco1)=N\Nc1nc(-c2ccc(Cl)cc2)cs1` was run?
A: 11.5%

Q: For `O=S(=O)(c1cccc(NC2=Nc3cccc4cccc2c34)c1)N1CCCC1`, which growth is on record?
A: 75.2%

Q: How did the growth turn out when `COc1ccccc1-c1c(-c2ccc(Cl)cc2)c2cc3c(cc2[nH]c1=O)OCCO3` was run?
A: 80.5%

Q: Which growth does the source give for `NC(=S)N/N=C/c1ccc(OC(=O)COc2cc(Cl)c(Cl)cc2Cl)cn1` here?
A: 59.1%

Q: `CC(C)(C)CC(C)(C)Nc1c(-c2ccc3c(c2)OCO3)nc2cnccn12` was tested. Which growth did it give?
A: 95.6%

Q: With `CCCCCCNC(=O)Oc1ccc(/C(=C(/CC)Cc2ccccc2)c2ccc(OCCN(CC)CC)cc2)cc1` as the molecule, how does the growth read?
A: 99.8%

Q: How did the growth turn out when `C[C@H]1[C@H](C)CC[C@]2(CO)CC[C@]3(C)C(=CC[C@@H]4[C@@]5(C)Cc6c([nH]c7ccccc67)C(C)(C)[C@@H]5CC[C@]43C)[C@H]12` was run?
A: 85.2%

Q: `COc1ccc(NC(=O)c2sc3nc(C)c(C(=O)CCc4cccc(OC)c4)cc3c2N)cc1` was tested. Which growth did it give?
A: 53.2%

Q: Which growth does the source give for `O=C(Cc1ccc(/C=C/C(=O)c2ncc[nH]2)cc1)Nc1ccc(C(F)(F)F)cc1` here?
A: 100%

Q: With `O=S(=O)(NCCCNc1nccc(-c2c(-c3cccc(O)c3)nc3occn23)n1)c1ccc(F)cc1` as the molecule, how does the growth read?
A: 50.6%

Q: For `COc1ccc(-c2nc(N=Nc3c(O)[nH]c4ccccc34)nc(N3CCOCC3)c2C#N)cc1`, which growth is on record?
A: 77.9%

Q: For `O=S(=O)(NCCCNc1nccc(-c2c(-c3cccc(O)c3)nc3occn23)n1)c1ccc(Br)cc1`, which growth is on record?
A: 54.3%

Q: `CCCCCCCCCCCCC1CCC/C=C\CCC(=O)O1` (stereo not given) was tested. Which growth did it give?
A: 96.2%

Q: How did the growth turn out when `COc1cc(C2CC(c3cccc(Nc4ccncc4)c3)=NN2c2ccccc2)cc(OC)c1OC` (stereo not given) was run?
A: 83.1%

Q: How did the growth turn out when `CC1(C)[C@H](O)CC[C@]2(C)[C@@H]1CC[C@@]13C[C@@H](CC[C@H]12)[C@@](O)(CO)C3` was run?
A: 106%

Q: For `COc1c(Cl)cc(Cl)c2ccc(C=C3C(=O)N(C)C(=O)N(C)C3=O)nc12`, which growth is on record?
A: 107%

Q: With `C(=N\Nc1ncc(-c2cc3cc4c(cc3o2)OCO4)s1)/c1c[nH]c2ccccc12` as the molecule, how does the growth read?
A: 51.3%

Q: Which growth does the source give for `O=C(O)c1ccc[n+](CC(=O)N2CCN(c3cc4c(cc3F)c(=O)c(C(=O)O)cn4C3CC3)CC2)c1` here?
A: 86.1%

Q: Which growth does the source give for `CCCCCN1C=C/C(=C\C(=O)N(C)c2ccc(Br)cc2)c2ccccc21` here?
A: 109%

Q: `CCN(CC)CCCCCCNc1cc(OC)cc2cccnc12` was tested. Which growth did it give?
A: 114%

Q: For `COc1ccccc1/C=C1\Oc2cc(OCCCN3CCCC3)ccc2C1=O`, which growth is on record?
A: 102%

Q: How did the growth turn out when `O=c1[nH]nc(-c2ccc(Br)cc2)cc1Cc1ccc(O)cc1` was run?
A: 107%

Q: For `Cn1ncc2c(Nc3ccccc3Cl)nc(Cl)nc21`, which growth is on record?
A: 123%

Q: For `CNC(=O)Nc1ccc(-c2nc(N3CCOCC3)nc3c2cnn3C2CCOCC2)cc1`, which growth is on record?
A: -23.8% (active)

Q: With `C=C1C(=O)O[C@H]2[C@H]1CC/C(COC(=O)/C=C/c1c[nH]c3ccccc13)=C\CC[C@@]1(C)O[C@@H]21` as the molecule, how does the growth read?
A: -83.7% (active)

Q: With `COc1cc(-c2nc3occn3c2-c2ccnc(NCCNS(=O)(=O)c3ccc(Cl)cc3)n2)ccc1F` as the molecule, how does the growth read?
A: 71.9%

Q: With `CCN1C(=O)N(CC)C2NC(SC)=NC21` (stereo not given) as the molecule, how does the growth read?
A: 111%

Q: With `CC(C)Cc1ccc(C(C)C(=O)NCc2ccc(Cn3c(=O)sn(-c4ccc(Cl)cc4)c3=O)cc2)cc1` (stereo not given) as the molecule, how does the growth read?
A: 107%

Q: `CCOC(=O)c1c(C)nc2c(c1N)C(=O)C(=O)N2Cc1ccc(C(F)(F)F)cc1` was tested. Which growth did it give?
A: 77%

Q: How did the growth turn out when `CN(C)c1ccc(-c2c(C#N)c(N)n3nc(N)c(C#N)c3c2C#N)cc1` was run?
A: 88.3%

Q: How did the growth turn out when `CC(C)CN(C(=O)c1ccc(Cl)cc1)c1c(N)n(CC(C)C)c(=O)[nH]c1=O` was run?
A: 96.4%
